{
  "source": "PubChem BioAssay (NCATS)",
  "note": "Inconclusive results are not listed. Where a call stands in place of a potency, no number is given. The source made the active and inactive calls. Calls follow the shape of the dose curve; as a rule, active = well fitted cell-killing curve with a large enough effect; inconclusive = small, poorly fitted or top-dose-only effect, or effect the other way; inactive = no such curve, though single readings can be large or run the other way.",
  "data": [
    {"test": "Quantitative High-Throughput drug screen in 47 multiple myeloma cell lines against the NCATS MIPE library collection: PE2_PLB cell viability assay (AID 1919869); also: nearly all actives have a fitted effect of over 35% in size", "conditions": "PE2_PLB myeloma cells viability, ATP luminescence, 48 h; series mostly up to 45.8 µM", "outline": "(§1)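 qHTS format: cells plated (500/well), pin-dosed with MIPE 4.0 compounds, kept 48 h at 37 °C. Readout was CellTiter-Glo luminescence, median RLU.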", "values": [
      {"smiles": "O=C(O)c1cc(O)c2c(c1)C(=O)c1cccc(O)c1C2=O", "Potency": "inactive"},
      {"smiles": "CC(=Cc1ccccc1)C=C1SC(=S)N(CC(=O)O)C1=O", "Potency": "inactive"},
      {"smiles": "Nc1ncnc2c1ncn2[C@@H]1O[C@@H](CO)[C@H](O)[C@H]1O", "Potency": "inactive"}
    ]},
    {"test": "Quantitative High-Throughput drug screen in 47 multiple myeloma cell lines against the NCATS MIPE library collection: PCM6_Riken cell viability assay (AID 1919870); also: nearly all actives have a fitted effect of over 30% in size; also: potency is read from the fitted curve at half-maximal effect", "conditions": "CellTiter-Glo ATP, 48 h; series mostly up to 45.8 µM", "outline": "as §1", "values": [
      {"smiles": "O=c1ccn([C@@H]2O[C@H](CO)[C@H](O)[C@H]2O)c(=O)[nH]1", "Potency": "inactive"},
      {"smiles": "C[C@]12CCC3c4ccc(O)cc4CCC3C1CCC2=O", "note": "(stereo partly specified)", "Potency": "inactive"},
      {"smiles": "C=CCc1ccc(O)c(-c2ccc(O)c(CC=C)c2)c1", "Potency": "20.9 µM (active)"},
      {"smiles": "CC(C)(C(=O)NCC(F)(F)C(F)(F)F)C(=O)N[C@@H]1C(=O)Nc2ccccc2-c2ccccc21", "Potency": "3.32 µM (active)"},
      {"smiles": "COc1ccc2cccc(CCNC(C)=O)c2c1", "Potency": "inactive"},
      {"smiles": "CC=CCC=CCCC(=O)[C@H]1O[C@@H]1C(N)=O", "Potency": "20.9 µM (active)"},
      {"smiles": "CC(C)(C)C(=O)Oc1ccc2c(c1)nc(NC(=O)c1cccc([N+](=O)[O-])c1)n2CCCO", "Potency": "inactive"},
      {"smiles": "C[N+](C)(C)CC(=O)O", "Potency": "inactive"},
      {"smiles": "O=c1cc(-c2cccc3c2Sc2ccccc2S3)oc(N2CCOCC2)c1", "Potency": "14.8 µM (active)"},
      {"smiles": "CC1(C)S[C@H]2[C@H](NC(=O)[C@@H](N)c3ccc(O)cc3)C(=O)N2[C@@H]1C(=O)O", "Potency": "1.87 µM (active)"},
      {"smiles": "O=C1Nc2ccc(Cl)cc2C(C#CC2CC2)(C(F)(F)F)O1", "note": "(stereo unspecified)", "Potency": "23.5 µM (active)"},
      {"smiles": "CON=C(C(=O)N[C@@H]1C(=O)N2C(C(=O)OCOC(=O)C(C)(C)C)=C(C=Cc3scnc3C)CS[C@H]12)c1csc(N)n1", "Potency": "20.9 µM (active)"},
      {"smiles": "CC(C)C(=O)Oc1ccc(CO)cc1[C@H](CCN(C(C)C)C(C)C)c1ccccc1", "Potency": "inactive"}
    ]}
  ]
}
